The antibiotic and cytotoxicity screens of Wong et al. (2023)
Among all 39,000 compounds or so, about 3,300 (8.5%) were called active. This excerpt belongs to a sample that is enriched for actives.

test system: HepG2; experiment: cytotoxicity call (relative viability < 0.9); conditions: 10 µM

Row | SMILES | cytotoxicity call
1 | CO[C@@H](CN(C)C(=O)c1ccccc1F)[C@H](C)CN([C@@H](C)CO)S(=O)(=O)c1ccc(Cl)cc1 | inactive
2 | C[C@H](CO)N1C[C@H](C)[C@@H](CN(C)C(=O)CCC(F)(F)F)OCCCC[C@H](C)Oc2ccc(NC(=O)C3CCCCC3)cc2C1=O | inactive
3 | CN(C)c1ccc(O)c2c1C[C@H]1C[C@H]3[C@H](N(C)C)C(=O)C(C(N)=O)=C(O)[C@@]3(O)C(=O)[C@H]1C2=O | inactive
4 | C[C@@H]1CN([C@@H](C)CO)C(=O)Cc2cc(NC(=O)CCN3CCOCC3)ccc2O[C@H]1CN(C)C(=O)Nc1ccccc1 | inactive
5 | O=C1O[C@@H](c2ccccc2)[C@@H](c2ccccc2)N2[C@@H](c3ccccc3OCCO)[C@]3(C(=O)Nc4ccc(C#CC5=CCCCC5)cc43)[C@@H](C(=O)O)[C@H]12 | inactive
6 | CCCNC(=O)C[C@@H]1CC[C@@H]2[C@H](COc3ccc(NC(=O)c4ccc5c(c4)OCO5)cc3C(=O)N2C)O1 | inactive
7 | C[C@H]1CN([C@@H](C)CO)C(=O)Cc2cc(NS(=O)(=O)c3ccccc3)ccc2O[C@H]1CN(C)Cc1ccc(Oc2ccccc2)cc1 | inactive
8 | COc1cc(N2CCC(N3CCN(C)CC3)CC2)ccc1Nc1ncc(Cl)c(Nc2ccccc2S(=O)(=O)C(C)C)n1 | active
9 | C[C@H](CO)N1C[C@H](C)[C@@H](CN(C)Cc2ccc(-c3ccccc3)cc2)Oc2ccc(NC(=O)Nc3ccc(F)cc3)cc2CC1=O | active
10 | Cc1ccc(S(=O)(=O)Nc2ccc3c(c2)C(=O)N([C@@H](C)CO)C[C@@H](C)[C@H](CN(C)C(=O)NC2CCCCC2)OCCCC[C@H](C)O3)cc1 | inactive
11 | CC(C)CC#Cc1ccc2c(c1)O[C@H](CN(C)C(=O)Cc1ccccn1)[C@@H](C)CN([C@H](C)CO)S2(=O)=O | inactive
12 | CCCC#Cc1ccc2c(c1)O[C@@H](CN(C)S(=O)(=O)c1cccc(F)c1)[C@@H](C)CN([C@@H](C)CO)S2(=O)=O | inactive
13 | Cc1cc(=O)n2c(C)nnc2[nH]1 | inactive
14 | CC=NN(C)C=O | inactive
15 | COc1ccc(S(=O)(=O)N(C)C[C@@H]2OCCCC[C@H](C)Oc3ccc(NC(=O)c4ccccc4)cc3C(=O)N([C@@H](C)CO)C[C@H]2C)cc1 | active
16 | Cc1ccc(S(=O)(=O)Nc2ccc3c(c2)C(=O)N([C@@H](C)CO)C[C@@H](C)[C@@H](CN(C)Cc2ccc(-c4ccccc4)cc2)O3)cc1 | active
17 | Cc1ccccc1S(=O)(=O)N1C[C@@H](O)COC[C@@H]2O[C@@H](CC(=O)N3CCOCC3)CC[C@H]21 | inactive
18 | COc1ccc2c3c([nH]c2c1)[C@H](CO)N(C[C@]13CCN(CC1)CC1CCCCC1)C(=O)Nc1c(noc1C)C | inactive
19 | Cn1c(=O)c2c(nc(N(CCO)CCO)n2Cc2ccc(F)cc2)n(C)c1=O | inactive
20 | COc1ccc(NC(=O)Nc2cccc3c2O[C@H](CN(C)C(=O)Nc2cccc4ccccc24)[C@H](C)CN([C@@H](C)CO)C3=O)cc1 | inactive
21 | C[C@@H]1CN([C@@H](C)CO)S(=O)(=O)c2ccc(C#CC(C)(C)O)cc2O[C@H]1CN(C)Cc1ccc(F)cc1 | inactive
22 | CC(C)NC(=O)N(C)C[C@H]1OCCCC[C@@H](C)Oc2ccc(NC(=O)Nc3cccc4ccccc34)cc2C(=O)N([C@H](C)CO)C[C@@H]1C | inactive

Row | SMILES | cytotoxicity call
23 | COc1ccccc1CNC(=O)C[C@H]1CC[C@H]2[C@@H](COC[C@H](O)CN2C(=O)Nc2ccc(F)cc2)O1 | active
24 | C[C@H]1CN([C@@H](C)CO)S(=O)(=O)c2ccc(C#CCN(C)C)cc2O[C@H]1CN(C)S(C)(=O)=O | inactive
25 | C[C@H](CO)N1C[C@H](C)[C@H](CN(C)C(=O)Nc2ccc(F)cc2)Oc2ccc(NC(=O)CCN3CCOCC3)cc2CC1=O | inactive
26 | COc1ccc(NC(=O)Nc2ccc3c(c2)C(=O)N([C@@H](C)CO)C[C@H](C)[C@@H](CN(C)Cc2ccc(C(F)(F)F)cc2)O3)cc1 | active
27 | COc1cccc(NC(=O)N[C@@H]2CC[C@H](CC(=O)N3CCN(C)CC3)O[C@H]2CO)c1 | inactive
28 | Cc1cc(C(=O)Nc2cccc3c2O[C@H](CN(C)C(=O)Nc2ccc4c(c2)OCO4)[C@H](C)CN([C@@H](C)CO)C3=O)n(C)n1 | inactive
29 | CC(C)NC(=O)N(C)C[C@@H]1Oc2ccc(NS(=O)(=O)c3ccc(F)cc3)cc2C(=O)N([C@@H](C)CO)C[C@H]1C | inactive
30 | CN(C)C(=O)CN1C[C@]23CN(Cc4cnn(C)c4)C[C@@H](C[C@@H]2S1(=O)=O)O3 | inactive
31 | CC(=O)c1cc2c(cc1O)OC(C)(C)C=C2 | inactive
32 | CC(C)=C[C@H]1[C@@H](c2nc3ccc(Br)cc3[nH]2)C1(C)C | inactive
33 | COc1ccc(NC(=O)N(C)C[C@@H]2OCCCC[C@H](C)Oc3ccc(NC(=O)c4ccncc4)cc3C(=O)N([C@@H](C)CO)C[C@H]2C)cc1 | inactive
34 | Cc1noc(C)c1S(=O)(=O)Nc1ccc2c(c1)CC(=O)N([C@H](C)CO)C[C@H](C)[C@@H](CN(C)Cc1ccc(-c3ccccc3)cc1)O2 | active
35 | CNc1nc(SCC(N)=O)nc(N2CCOCC2)n1 | active
36 | NC(=O)CC[C@H](N)C(=O)O | inactive
37 | C[C@H](CO)N1C[C@H](C)[C@@H](CN(C)C(=O)Cc2ccccc2)OCCCC[C@H](C)Oc2ccc(NC(=O)Nc3ccc4c(c3)OCO4)cc2C1=O | inactive
38 | Cc1ccc(S(=O)(=O)N(C)C[C@H]2Oc3ccc(N(C)C)cc3CC(=O)N([C@@H](C)CO)C[C@@H]2C)cc1 | inactive
39 | CC(C)(C)OC(=O)C[C@H]1CC=CC[C@@H](CC(=O)NCCO)C(=O)N[C@@H](Cc2ccccc2)COC1=O | inactive
40 | COc1ccc(S(=O)(=O)N(C)C[C@@H]2OCCCC[C@H](C)Oc3ccc(NC(=O)Nc4ccc(C(F)(F)F)cc4)cc3C(=O)N([C@H](C)CO)C[C@@H]2C)cc1 | inactive
41 | C[C@H]1CN([C@@H](C)CO)C(=O)c2cccc(NS(=O)(=O)c3ccc(Cl)cc3)c2O[C@@H]1CN(C)Cc1ccc(Cl)c(Cl)c1 | active
42 | C[C@@H]1CCCCO[C@@H](CN(C)Cc2ccc(Cl)c(Cl)c2)[C@@H](C)CN([C@@H](C)CO)C(=O)c2cc(NC(=O)Nc3cccc4ccccc34)ccc2O1 | active
43 | COc1ccc(NC(=O)Nc2ccc3c(c2)C(=O)N([C@H](C)CO)C[C@H](C)[C@@H](CN(C)C(=O)Nc2ccc4c(c2)OCO4)OCCCC[C@H](C)O3)cc1 | active
44 | Cc1ccc(S(=O)(=O)N[C@@H](Cc2ccccc2)C(=O)NCCCn2cc(-c3ccc(C(=O)NO)s3)nn2)cc1 | inactive
